# What was measured:
# [1] = target: Fibroblast growth factor receptor 4 (Homo sapiens) (UniProt P22455); details: at 1 µM;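 also: reported figure is the averaged percent inhibition of FGFR4, from the GSK PKIS kinase screening panel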
# [2] = target: Tyrosine-protein kinase Fgr (Homo sapiens) (UniProt P09769); details: at 0.1 µM
# [3] = target: Tyrosine-protein kinase Fgr (Homo sapiens) (UniProt P09769); details: at 1 µM
# [4] = target: Vascular endothelial growth factor receptor 1 (Homo sapiens) (UniProt P17948); details: at 0.1 µM
# [5] = target: Vascular endothelial growth factor receptor 1 (Homo sapiens) (UniProt P17948); details: at 1 µM
# [6] = target: Receptor-type tyrosine-protein kinase FLT3 (Homo sapiens) (UniProt P36888); details: at 0.1 µM
# [7] = target: Receptor-type tyrosine-protein kinase FLT3 (Homo sapiens) (UniProt P36888); details: at 1 µM
# [8] = test system: T1, Receptor-type tyrosine-protein kinase FLT3 (Homo sapiens), P36888 [D835Y]; details: at 0.1 µM
# T1 sequence (whole entry): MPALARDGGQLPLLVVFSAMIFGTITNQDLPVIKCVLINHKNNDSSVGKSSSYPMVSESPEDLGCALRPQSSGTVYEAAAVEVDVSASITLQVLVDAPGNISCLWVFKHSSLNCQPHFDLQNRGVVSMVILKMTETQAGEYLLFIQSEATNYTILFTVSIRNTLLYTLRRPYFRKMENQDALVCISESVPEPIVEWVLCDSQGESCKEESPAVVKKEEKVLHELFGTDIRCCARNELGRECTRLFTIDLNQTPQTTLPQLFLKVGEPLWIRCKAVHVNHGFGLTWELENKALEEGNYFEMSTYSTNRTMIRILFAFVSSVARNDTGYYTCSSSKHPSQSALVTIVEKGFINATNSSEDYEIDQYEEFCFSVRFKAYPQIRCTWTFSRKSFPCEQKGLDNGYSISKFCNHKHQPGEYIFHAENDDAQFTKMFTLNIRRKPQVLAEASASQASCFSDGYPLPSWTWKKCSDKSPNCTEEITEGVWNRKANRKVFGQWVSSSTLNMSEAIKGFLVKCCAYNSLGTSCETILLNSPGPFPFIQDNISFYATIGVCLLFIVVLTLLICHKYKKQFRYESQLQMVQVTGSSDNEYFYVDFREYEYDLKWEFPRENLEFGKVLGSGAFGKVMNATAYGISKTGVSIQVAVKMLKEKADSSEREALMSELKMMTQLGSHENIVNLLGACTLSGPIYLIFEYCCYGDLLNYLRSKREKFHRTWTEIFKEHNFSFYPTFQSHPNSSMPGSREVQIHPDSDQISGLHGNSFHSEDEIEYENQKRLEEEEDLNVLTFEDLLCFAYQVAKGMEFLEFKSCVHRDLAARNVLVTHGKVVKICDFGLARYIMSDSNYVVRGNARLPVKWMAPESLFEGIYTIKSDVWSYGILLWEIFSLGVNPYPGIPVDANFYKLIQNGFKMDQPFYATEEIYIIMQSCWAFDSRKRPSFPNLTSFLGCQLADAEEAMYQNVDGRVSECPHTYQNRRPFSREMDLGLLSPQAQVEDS
# [9] = target: Non-receptor tyrosine-protein kinase TYK2 (Homo sapiens) (UniProt P29597); details: at 1 µM;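 also: values are mean percent inhibition of TYK2 kinase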
# [10] = target: T2, Tyrosine-protein kinase receptor TYRO3 (Homo sapiens) (UniProt Q06418); details: at 0.1 µM
# T2 sequence (whole entry): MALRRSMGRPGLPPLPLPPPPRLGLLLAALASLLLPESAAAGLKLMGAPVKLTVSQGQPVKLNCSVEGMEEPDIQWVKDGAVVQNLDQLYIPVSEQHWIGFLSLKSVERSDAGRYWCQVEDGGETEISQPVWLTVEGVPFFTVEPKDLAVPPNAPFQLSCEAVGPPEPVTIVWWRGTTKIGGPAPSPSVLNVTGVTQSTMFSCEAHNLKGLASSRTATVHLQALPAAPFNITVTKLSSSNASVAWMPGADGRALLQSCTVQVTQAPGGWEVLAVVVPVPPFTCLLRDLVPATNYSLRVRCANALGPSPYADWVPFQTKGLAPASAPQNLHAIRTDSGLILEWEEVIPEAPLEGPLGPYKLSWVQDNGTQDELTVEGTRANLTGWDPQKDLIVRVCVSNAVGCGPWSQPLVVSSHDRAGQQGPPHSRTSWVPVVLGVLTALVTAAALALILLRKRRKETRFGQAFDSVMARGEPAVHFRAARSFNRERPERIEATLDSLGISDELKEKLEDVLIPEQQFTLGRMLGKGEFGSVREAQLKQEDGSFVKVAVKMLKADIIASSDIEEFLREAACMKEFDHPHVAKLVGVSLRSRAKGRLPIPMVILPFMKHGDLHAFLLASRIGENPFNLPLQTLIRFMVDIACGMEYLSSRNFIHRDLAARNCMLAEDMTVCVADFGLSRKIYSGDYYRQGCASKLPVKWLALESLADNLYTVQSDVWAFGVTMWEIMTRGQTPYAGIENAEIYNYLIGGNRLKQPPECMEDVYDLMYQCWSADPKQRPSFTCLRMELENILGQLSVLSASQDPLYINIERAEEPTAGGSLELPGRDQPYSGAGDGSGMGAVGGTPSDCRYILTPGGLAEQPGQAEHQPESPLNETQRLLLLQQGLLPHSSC
# [11] = target: T2, Tyrosine-protein kinase receptor TYRO3 (Homo sapiens); details: at 1 µM
# [12] = target: Tyrosine-protein kinase Yes (Homo sapiens) (UniProt P07947); details: at 0.1 µM
# [13] = target: Tyrosine-protein kinase Yes (Homo sapiens) (UniProt P07947); details: at 1 µM
# [14] = target: T3, Tyrosine-protein kinase ZAP-70 (Homo sapiens) (UniProt P43403); details: at 0.1 µM
# T3 sequence (whole entry): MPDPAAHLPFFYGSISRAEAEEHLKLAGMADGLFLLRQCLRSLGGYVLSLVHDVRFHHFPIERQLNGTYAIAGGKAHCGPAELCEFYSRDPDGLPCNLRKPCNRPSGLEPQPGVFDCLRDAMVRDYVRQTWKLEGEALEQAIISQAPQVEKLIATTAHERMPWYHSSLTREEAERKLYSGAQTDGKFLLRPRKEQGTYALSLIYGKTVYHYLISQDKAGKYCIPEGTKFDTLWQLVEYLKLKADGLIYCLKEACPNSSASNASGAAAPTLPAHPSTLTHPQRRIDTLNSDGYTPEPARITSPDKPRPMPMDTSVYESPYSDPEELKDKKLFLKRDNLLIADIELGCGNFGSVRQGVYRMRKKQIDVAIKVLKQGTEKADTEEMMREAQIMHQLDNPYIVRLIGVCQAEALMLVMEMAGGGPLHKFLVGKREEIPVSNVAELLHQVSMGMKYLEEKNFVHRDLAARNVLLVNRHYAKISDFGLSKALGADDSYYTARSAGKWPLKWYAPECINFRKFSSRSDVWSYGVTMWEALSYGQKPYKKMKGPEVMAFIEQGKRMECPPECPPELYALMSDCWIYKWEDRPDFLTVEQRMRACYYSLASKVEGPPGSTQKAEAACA
# [15] = target: T3, Tyrosine-protein kinase ZAP-70 (Homo sapiens); details: at 1 µM
# [16] = target: Serine/threonine-protein kinase B-raf (Homo sapiens) (UniProt P15056); details: at 0.1 µM
# [17] = target: Serine/threonine-protein kinase B-raf (Homo sapiens) (UniProt P15056); details: at 1 µM
# [18] = test system: Serine/threonine-protein kinase B-raf (Homo sapiens), P15056 [V600E]; details: at 0.1 µM
# [19] = test system: Serine/threonine-protein kinase B-raf (Homo sapiens), P15056 [V600E]; details: at 1 µM
# [20] = target: RAF proto-oncogene serine/threonine-protein kinase (Homo sapiens) (UniProt P04049); details: at 0.1 µM;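 also: values are mean CRAF kinase inhibition from profiling of the GSK Published Kinase Inhibitor Set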
# Chain of RAF proto-oncogene serine/threonine-protein kinase (Homo sapiens) (P04049 whole entry): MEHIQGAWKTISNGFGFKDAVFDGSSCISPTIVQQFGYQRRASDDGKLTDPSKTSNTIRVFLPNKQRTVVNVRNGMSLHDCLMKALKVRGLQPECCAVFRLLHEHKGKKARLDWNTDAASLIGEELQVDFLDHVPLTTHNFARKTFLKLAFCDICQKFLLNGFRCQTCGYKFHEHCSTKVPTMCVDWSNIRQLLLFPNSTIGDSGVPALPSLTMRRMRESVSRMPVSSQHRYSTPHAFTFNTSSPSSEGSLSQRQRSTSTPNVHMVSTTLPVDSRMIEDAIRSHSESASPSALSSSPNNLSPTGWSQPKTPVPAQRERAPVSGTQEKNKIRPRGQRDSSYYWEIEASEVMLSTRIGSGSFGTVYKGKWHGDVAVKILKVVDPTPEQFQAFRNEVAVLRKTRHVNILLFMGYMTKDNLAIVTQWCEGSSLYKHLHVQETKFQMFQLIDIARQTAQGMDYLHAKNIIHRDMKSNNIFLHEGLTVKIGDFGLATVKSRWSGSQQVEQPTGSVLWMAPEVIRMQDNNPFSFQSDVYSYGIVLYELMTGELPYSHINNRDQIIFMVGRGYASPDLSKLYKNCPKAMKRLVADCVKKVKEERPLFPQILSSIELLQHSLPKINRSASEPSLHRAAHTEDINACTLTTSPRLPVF
# Chain of Serine/threonine-protein kinase B-raf (Homo sapiens), P15056 [V600E] (P15056 whole entry V600E): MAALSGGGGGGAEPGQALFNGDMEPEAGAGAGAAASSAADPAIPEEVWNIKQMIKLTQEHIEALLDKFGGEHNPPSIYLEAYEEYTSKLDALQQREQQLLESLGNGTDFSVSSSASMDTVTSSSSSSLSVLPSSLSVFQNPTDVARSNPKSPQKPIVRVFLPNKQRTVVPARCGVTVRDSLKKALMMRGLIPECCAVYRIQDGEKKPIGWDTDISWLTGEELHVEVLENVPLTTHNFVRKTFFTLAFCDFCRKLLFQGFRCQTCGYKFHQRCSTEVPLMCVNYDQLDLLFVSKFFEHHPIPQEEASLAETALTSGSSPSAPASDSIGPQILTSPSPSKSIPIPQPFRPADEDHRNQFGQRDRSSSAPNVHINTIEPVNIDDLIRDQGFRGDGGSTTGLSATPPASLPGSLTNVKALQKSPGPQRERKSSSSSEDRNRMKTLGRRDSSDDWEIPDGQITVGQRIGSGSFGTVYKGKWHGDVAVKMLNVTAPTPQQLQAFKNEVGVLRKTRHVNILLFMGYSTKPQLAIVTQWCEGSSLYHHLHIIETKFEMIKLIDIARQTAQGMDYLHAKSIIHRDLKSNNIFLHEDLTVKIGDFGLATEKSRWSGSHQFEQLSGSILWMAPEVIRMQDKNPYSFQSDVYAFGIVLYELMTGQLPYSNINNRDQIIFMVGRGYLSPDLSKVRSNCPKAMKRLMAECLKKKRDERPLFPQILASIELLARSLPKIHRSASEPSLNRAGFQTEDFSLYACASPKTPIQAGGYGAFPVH
# Chain of Fibroblast growth factor receptor 4 (Homo sapiens) (P22455 22-802 limits assumed): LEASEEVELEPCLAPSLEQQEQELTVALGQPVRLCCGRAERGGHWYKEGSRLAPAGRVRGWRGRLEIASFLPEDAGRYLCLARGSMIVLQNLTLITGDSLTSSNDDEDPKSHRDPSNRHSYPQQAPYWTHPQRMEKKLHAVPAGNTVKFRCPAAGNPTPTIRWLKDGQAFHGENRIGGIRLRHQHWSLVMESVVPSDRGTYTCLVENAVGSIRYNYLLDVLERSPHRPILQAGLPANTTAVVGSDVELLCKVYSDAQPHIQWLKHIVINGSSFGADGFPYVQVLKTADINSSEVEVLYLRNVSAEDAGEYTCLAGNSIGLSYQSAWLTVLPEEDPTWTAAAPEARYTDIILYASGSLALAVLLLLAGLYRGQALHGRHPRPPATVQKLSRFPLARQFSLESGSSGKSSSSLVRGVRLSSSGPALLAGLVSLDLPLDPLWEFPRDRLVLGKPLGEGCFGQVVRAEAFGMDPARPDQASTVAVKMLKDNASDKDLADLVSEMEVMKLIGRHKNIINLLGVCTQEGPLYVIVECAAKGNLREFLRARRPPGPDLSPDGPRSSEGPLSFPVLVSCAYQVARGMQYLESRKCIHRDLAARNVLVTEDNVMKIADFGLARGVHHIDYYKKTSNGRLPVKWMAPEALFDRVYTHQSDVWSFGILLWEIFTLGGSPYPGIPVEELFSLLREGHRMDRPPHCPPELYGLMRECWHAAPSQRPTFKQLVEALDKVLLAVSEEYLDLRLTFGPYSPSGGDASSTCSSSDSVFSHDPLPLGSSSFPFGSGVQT
# Chain of Serine/threonine-protein kinase B-raf (Homo sapiens) (P15056 whole entry): as the sequence (P15056 whole entry V600E) above, with E600V counted along it
# Chain of Tyrosine-protein kinase Yes (Homo sapiens) (P07947 2-543 limits assumed): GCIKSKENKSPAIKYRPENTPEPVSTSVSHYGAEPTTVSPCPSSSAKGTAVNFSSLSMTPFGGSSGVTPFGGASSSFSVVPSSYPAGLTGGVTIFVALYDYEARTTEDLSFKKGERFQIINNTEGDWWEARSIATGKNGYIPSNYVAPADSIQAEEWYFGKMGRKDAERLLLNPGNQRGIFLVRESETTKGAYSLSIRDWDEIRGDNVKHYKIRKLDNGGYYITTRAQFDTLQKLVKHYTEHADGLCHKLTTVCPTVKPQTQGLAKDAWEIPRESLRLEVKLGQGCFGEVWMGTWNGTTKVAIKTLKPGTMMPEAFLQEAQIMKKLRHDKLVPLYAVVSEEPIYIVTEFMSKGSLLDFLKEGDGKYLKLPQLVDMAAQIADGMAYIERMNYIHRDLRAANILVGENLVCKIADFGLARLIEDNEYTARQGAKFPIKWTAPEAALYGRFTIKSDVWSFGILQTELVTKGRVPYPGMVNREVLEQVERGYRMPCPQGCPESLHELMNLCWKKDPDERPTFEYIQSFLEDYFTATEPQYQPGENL
# Chain of Tyrosine-protein kinase Fgr (Homo sapiens) (P09769 2-529 limits assumed): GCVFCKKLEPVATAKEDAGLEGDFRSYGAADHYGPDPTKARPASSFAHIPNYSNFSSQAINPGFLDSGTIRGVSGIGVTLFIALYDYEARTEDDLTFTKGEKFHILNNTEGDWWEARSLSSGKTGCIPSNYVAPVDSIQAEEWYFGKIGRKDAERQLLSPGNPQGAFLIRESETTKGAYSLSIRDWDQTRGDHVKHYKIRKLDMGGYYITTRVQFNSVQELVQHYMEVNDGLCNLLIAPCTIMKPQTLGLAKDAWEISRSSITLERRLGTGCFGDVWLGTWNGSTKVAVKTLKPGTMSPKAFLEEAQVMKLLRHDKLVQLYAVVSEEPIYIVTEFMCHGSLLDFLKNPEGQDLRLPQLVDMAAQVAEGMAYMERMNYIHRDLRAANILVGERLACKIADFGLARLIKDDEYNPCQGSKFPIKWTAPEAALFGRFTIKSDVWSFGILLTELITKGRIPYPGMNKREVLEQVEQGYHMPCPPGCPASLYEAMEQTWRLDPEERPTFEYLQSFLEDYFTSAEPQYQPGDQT
# Chain of Non-receptor tyrosine-protein kinase TYK2 (Homo sapiens) (P29597 whole entry): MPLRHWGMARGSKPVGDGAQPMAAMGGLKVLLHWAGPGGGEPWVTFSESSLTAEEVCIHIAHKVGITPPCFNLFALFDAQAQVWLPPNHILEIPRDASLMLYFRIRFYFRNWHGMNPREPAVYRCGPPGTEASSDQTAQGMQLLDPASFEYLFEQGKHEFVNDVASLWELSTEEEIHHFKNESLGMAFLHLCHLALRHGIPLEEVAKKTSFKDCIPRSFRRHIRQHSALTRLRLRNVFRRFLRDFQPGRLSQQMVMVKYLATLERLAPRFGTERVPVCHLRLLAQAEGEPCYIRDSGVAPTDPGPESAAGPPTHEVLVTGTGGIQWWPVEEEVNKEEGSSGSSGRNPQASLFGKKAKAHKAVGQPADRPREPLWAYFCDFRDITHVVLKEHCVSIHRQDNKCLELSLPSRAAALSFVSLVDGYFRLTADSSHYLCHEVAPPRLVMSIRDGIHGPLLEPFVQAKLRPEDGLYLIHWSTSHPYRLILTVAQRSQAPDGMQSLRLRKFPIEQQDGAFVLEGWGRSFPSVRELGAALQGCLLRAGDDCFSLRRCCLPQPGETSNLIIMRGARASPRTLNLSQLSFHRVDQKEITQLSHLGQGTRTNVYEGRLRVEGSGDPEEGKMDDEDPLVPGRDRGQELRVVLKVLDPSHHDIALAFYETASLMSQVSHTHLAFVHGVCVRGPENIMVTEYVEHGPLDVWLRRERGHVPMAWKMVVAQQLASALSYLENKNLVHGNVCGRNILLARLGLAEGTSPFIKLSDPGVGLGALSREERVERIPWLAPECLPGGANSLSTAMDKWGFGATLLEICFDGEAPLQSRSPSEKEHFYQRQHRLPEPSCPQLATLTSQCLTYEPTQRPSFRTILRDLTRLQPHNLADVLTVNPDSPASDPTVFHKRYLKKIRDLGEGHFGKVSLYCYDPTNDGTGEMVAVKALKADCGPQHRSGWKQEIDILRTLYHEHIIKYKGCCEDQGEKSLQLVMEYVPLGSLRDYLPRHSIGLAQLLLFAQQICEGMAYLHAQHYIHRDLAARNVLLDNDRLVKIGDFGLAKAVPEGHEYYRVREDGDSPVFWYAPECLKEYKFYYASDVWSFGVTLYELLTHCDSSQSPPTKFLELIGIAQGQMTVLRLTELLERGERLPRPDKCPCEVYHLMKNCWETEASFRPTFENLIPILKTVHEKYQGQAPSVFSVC
Structure (SMILES),inhibition [1],inhibition [2],inhibition [3],inhibition [4],inhibition [5],inhibition [6],inhibition [7],inhibition [8],inhibition [9],inhibition [10],inhibition [11],inhibition [12],inhibition [13],inhibition [14],inhibition [15],inhibition [16],inhibition [17],inhibition [18],inhibition [19],inhibition [20]
COc1cccc(-n2ncc3c(N/N=C/c4ccc(F)cc4)ncnc32)c1,2.78%,11.4%,29.7%,2.07%,3.41%,3.58%,7.87%,0.24%,-1.74%,5%,9.33%,5.87%,25.1%,2.73%,2.54%,7.43%,8.16%,5.77%,7.05%,0.27%
CCOc1ccc2c(-c3ccnc(Nc4cccc(C(F)(F)F)c4)n3)cnn2n1,-0.95%,2.53%,5.2%,-0.98%,1.9%,-0.37%,5.14%,–,0%,0.79%,2.7%,0.08%,3.08%,0.89%,2.78%,3.46%,1.64%,3.04%,0.8%,-2.28%
CCN1CCC(CC(=O)Nc2n[nH]c3nnc(-c4cccc(F)c4F)cc23)CC1,-2.43%,2.47%,1.19%,0.64%,-0.57%,3.74%,1.44%,–,2.26%,1.36%,1.73%,2.07%,5.8%,-0.89%,0.5%,3.25%,2.64%,2.74%,1.57%,10.2%
Fc1ccc(-c2nn3ccccc3c2-c2ccncc2)cc1,2.03%,-0.1%,6.02%,1.98%,2.63%,-0.06%,2.86%,-0.98%,-0.08%,0.22%,1.25%,0.18%,5.66%,0.73%,2.32%,2.84%,7.13%,2.64%,4.72%,-1.45%
Nc1nc(-c2cccc(Cl)c2)c(-c2ccc3ncccc3n2)s1,2.06%,4.53%,4.6%,0.88%,3.45%,2.09%,2%,-4.43%,-0.72%,3.62%,5.98%,4.06%,18.4%,4.31%,3.94%,7.17%,9.65%,7.28%,8.63%,-1.17%
COc1ccc2c(-c3ccnc(Nc4cccc(OC(F)(F)F)c4)n3)cnn2n1,0.68%,5.29%,7.16%,1.57%,7.39%,3.4%,14.3%,3.59%,-2.09%,4.51%,7.73%,2.47%,6.34%,0.87%,3.62%,6.94%,7.89%,5.16%,6.12%,1.54%
CCCN(CCS(C)(=O)=O)Cc1ccc(-c2ccc3ncnc(Nc4ccc(OCc5cccc(F)c5)c(Cl)c4)c3c2)o1,3.7%,3.69%,7.51%,-1%,1.07%,0.88%,1.93%,1.48%,-0.78%,2.08%,1.99%,1.86%,8.75%,–,1.73%,3.07%,3.72%,3.15%,3.85%,1.57%

# From ChEMBL document CHEMBL1961873, “Compounds: GSK PKIS; Assays: Nanosyn kinase panel” (2012)
